Data on 8 molecules can be found in PubChem BioAssay (NCI).

About 83,000 compounds went through this panel and 20% of them were active in at least one assay; those are over-represented in the sample as a whole.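 Plates (96-well) were seeded with cells, treated with compound at one concentration, and incubated for 48 hours before percent growth was determined.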 Unmarked numbers belong to inactive results. Activity calls are given as the source filed them. Rule for the calls: active = growth percent below 10; inactive = the rest.

What all share (experiment): NCI-60 one-dose screen, 48 h (100 = growth as untreated, 0 = no growth, -100 = all killed)
One assay has as its system SK-MEL-2 melanoma. The following applies: 10 µM unless noted.
The test system of a further assay is EKVX NSCLC. The following applies: 10 µM unless noted.
The subject of a further assay is SN12C renal. The following applies: 10 µM unless noted.
The test system of a further assay is UO-31 renal. The following applies: 10 µM unless noted.
The subject of a further assay is ACHN renal. The following applies: 10 µM unless noted.
For another assay, the system named is CAKI-1 renal. The following applies: 10 µM.
A further assay has as its system A498 renal. To be noted: 10 µM unless noted.
The subject of a further assay is CCRF-CEM leukemia. The following applies: 10 µM unless noted.
The next assay has as its system MOLT-4 leukemia. The following applies: 10 µM unless noted.
The subject of another assay is SR leukemia. The following applies: 10 µM unless noted.
A further assay concerns RPMI-8226 leukemia. To be noted: 10 µM unless noted.
For the next assay, the system named is OVCAR-8 ovarian. The following applies: 10 µM unless noted.
The test system of another assay is OVCAR-5 ovarian. The following applies: 10 µM unless noted.
For a further assay, the system named is OVCAR-4 ovarian. To be noted: 10 µM unless noted.
The subject of a further assay is SK-OV-3 ovarian. To be noted: 10 µM unless noted.
A further assay deals with IGROV1 ovarian. To be noted: 10 µM unless noted.
For a further assay, the system named is OVCAR-3 ovarian. To be noted: 10 µM unless noted.
A further assay concerns HS 578T breast. The following applies: 10 µM unless noted.
In another assay the test system is NCI/ADR-RES ovarian. The following applies: 10 µM unless noted.

On to `COc1cc(C(=O)C[n+]2ccccc2)ccc1OC(C)=O`, for which the growth in the assay on SK-MEL-2 melanoma is 102%; with EKVX NSCLC, 100%; with SN12C renal, 98.1%; with UO-31 renal, 104%; in the assay with ACHN renal, 105%; with CAKI-1 renal, 99.3%. For the same molecule, the growth is 78.9% in the assay with A498 renal; 95.9% in the assay on CCRF-CEM leukemia; 98.2% in the assay with MOLT-4 leukemia; 109% in the assay on SR leukemia; 97.9% in the assay on RPMI-8226 leukemia; 102% in the assay with OVCAR-8 ovarian. For the same molecule, the growth in the assay on OVCAR-5 ovarian is 105%; in the assay with OVCAR-4 ovarian it was 96.8%; in the assay on SK-OV-3 ovarian, 97.5%; in the assay on IGROV1 ovarian, 107%; in the assay on OVCAR-3 ovarian, 106%; with HS 578T breast it was 95.1%. Besides, the growth in the assay on NCI/ADR-RES ovarian is 111%.
Turning to `CN1C(=O)C2(NN=C(c3cccc4ccccc34)S2)c2ccccc21` (stereo not given), the growth is 37.1% with SK-MEL-2 melanoma; 24% in the assay on EKVX NSCLC; 31.5% with SN12C renal; 18.5% in the assay with UO-31 renal; 30.5% in the assay on ACHN renal; 25.7% in the assay on CAKI-1 renal. The growth with A498 renal was 47%; in the assay on CCRF-CEM leukemia, 9.4% (active); in the assay on MOLT-4 leukemia, 2.9% (active); in the assay on SR leukemia, 28.5%; in the assay on RPMI-8226 leukemia it was 18.2%; in the assay with OVCAR-8 ovarian, 26.2%. The growth in the assay on OVCAR-5 ovarian was 50.2%; with OVCAR-4 ovarian it was 20%; with SK-OV-3 ovarian, 26.5%; in the assay with IGROV1 ovarian, 39.4%; in the assay on OVCAR-3 ovarian, 40.2%; in the assay on HS 578T breast, 51.1%. In addition, the growth in the assay on NCI/ADR-RES ovarian was 29%.
For `CCCCCCCCCCCCCCCC(=O)NS(=O)(=O)OC[C@H]1O[C@@H](n2cnc3c(N)ncnc32)[C@H](O)[C@@H]1O`, the growth in the assay on SK-MEL-2 melanoma is -24.7% (active); in the assay on EKVX NSCLC, -8.18% (active); in the assay with SN12C renal, -12.9% (active); with UO-31 renal, -69.8% (active); in the assay on ACHN renal, -18.6% (active); in the assay with CAKI-1 renal it was -61.4% (active). For the same molecule, the growth is -95.6% (active) in the assay with A498 renal; 5.11% (active) with CCRF-CEM leukemia; -4.18% (active) with MOLT-4 leukemia; 0.423% (active) in the assay on SR leukemia; 22.8% with RPMI-8226 leukemia; -10.9% (active) in the assay on OVCAR-8 ovarian. Further, the growth in the assay with OVCAR-5 ovarian is -45.3% (active); in the assay on OVCAR-4 ovarian, -48.4% (active); with SK-OV-3 ovarian it was -18.5% (active); in the assay on IGROV1 ovarian, -52.2% (active); with OVCAR-3 ovarian, -75.1% (active); in the assay with HS 578T breast, -14.6% (active). Besides, the growth in the assay with NCI/ADR-RES ovarian was -20.5% (active).
As to `O=C(CSc1nnc(-c2cc3c([nH]c4ccccc43)c(-c3cccc(O)c3)n2)n1-c1ccccc1)c1ccccc1`, the growth was 65.7% in the assay with SK-MEL-2 melanoma; 69.3% with EKVX NSCLC; 67.7% in the assay with SN12C renal; 63.4% in the assay with UO-31 renal; 40.3% with ACHN renal; 45.5% with CAKI-1 renal. The growth in the assay with A498 renal is 67%; in the assay with CCRF-CEM leukemia, 30.9%; with MOLT-4 leukemia, 41.7%; with SR leukemia, 18.6%; in the assay on RPMI-8226 leukemia it was 43.4%; with OVCAR-8 ovarian it was 57.3%. The growth in the assay on OVCAR-5 ovarian is 104%; with OVCAR-4 ovarian, 50.1%; with SK-OV-3 ovarian, 92.8%; in the assay with IGROV1 ovarian it was 61.2%; in the assay with OVCAR-3 ovarian, 40.6%; in the assay on HS 578T breast, 73.3%. The growth in the assay on NCI/ADR-RES ovarian was 64%.
Regarding `O=C1COc2ccccc2C(=O)N1CCCCNc1ccccc1`, the growth in the assay with SK-MEL-2 melanoma was 104%; in the assay with EKVX NSCLC, 106%; in the assay with SN12C renal, 58.4%; with UO-31 renal, 12.2%; in the assay on ACHN renal it was 110%; in the assay with CAKI-1 renal it was 107%. In addition, the growth with A498 renal is 97.8%; with CCRF-CEM leukemia it was 1.06% (active); with MOLT-4 leukemia, 34.1%; with SR leukemia, 84.8%; in the assay with RPMI-8226 leukemia, 28.3%; in the assay with OVCAR-8 ovarian, 93.9%. The growth in the assay on OVCAR-5 ovarian was 107%; in the assay with OVCAR-4 ovarian, 112%; in the assay on SK-OV-3 ovarian, 84.8%; with IGROV1 ovarian, 99.9%; in the assay with OVCAR-3 ovarian, 105%; in the assay with HS 578T breast, 108%. Also, in the assay with NCI/ADR-RES ovarian, the growth is 94.6%.
`O=C(Nc1ccc(-n2ccc3c(NC(=O)c4ccccc4)ncnc32)cc1)c1ccc(Cl)c(C(F)(F)F)c1`: the growth was 34.7% in the assay with SK-MEL-2 melanoma; 47.7% with EKVX NSCLC; 22% in the assay on SN12C renal; 32.7% with UO-31 renal; 27.6% with ACHN renal; 34.8% in the assay on CAKI-1 renal. Besides, the growth was 80.1% in the assay on A498 renal; 7.36% (active) with CCRF-CEM leukemia; 4.17% (active) with MOLT-4 leukemia; -19.6% (active) in the assay on SR leukemia; 6.7% (active) in the assay with RPMI-8226 leukemia; 3.65% (active) in the assay with OVCAR-8 ovarian. The growth with OVCAR-5 ovarian was 52%; in the assay with OVCAR-4 ovarian it was 17.1%; with SK-OV-3 ovarian, 65.6%; in the assay with IGROV1 ovarian, 15.3%; in the assay with OVCAR-3 ovarian, -3.5% (active); in the assay on NCI/ADR-RES ovarian, 29.9%.
As to `CN(CCNCc1ccccn1)CCNCc1ccccn1`, the growth was -2.1% (active) in the assay with SK-MEL-2 melanoma; 23.8% with EKVX NSCLC; 27.9% with SN12C renal; -11.8% (active) in the assay with UO-31 renal; 0.79% (active) with ACHN renal; -42% (active) with CAKI-1 renal. The growth was -91.9% (active) with A498 renal; 10.7% with CCRF-CEM leukemia; 1.98% (active) with MOLT-4 leukemia; 9.92% (active) in the assay on SR leukemia; 18.9% in the assay with RPMI-8226 leukemia; 13.5% in the assay on OVCAR-8 ovarian. Moreover, the growth is -1.39% (active) in the assay on OVCAR-5 ovarian; -17.3% (active) in the assay on OVCAR-4 ovarian; -23% (active) with SK-OV-3 ovarian; 26.9% in the assay with IGROV1 ovarian; -37.1% (active) with OVCAR-3 ovarian; 48.9% in the assay with HS 578T breast. In the assay with NCI/ADR-RES ovarian, the growth is 4.32% (active).
Consider `O=C(Nc1cccc(-n2ccc3c(NC(=O)c4ccccc4)nccc32)c1)Nc1cc(C(F)(F)F)cc(C(F)(F)F)c1`, for which the growth in the assay on SK-MEL-2 melanoma is -11.9% (active); with EKVX NSCLC it was 19%; in the assay on SN12C renal, 12.7%; in the assay with UO-31 renal, 12.1%; in the assay on ACHN renal, 8.65% (active); in the assay with CAKI-1 renal, 15.3%. Besides, the growth is 16.4% with A498 renal; -4.29% (active) in the assay on CCRF-CEM leukemia; 7.11% (active) in the assay with MOLT-4 leukemia; -14.9% (active) in the assay on SR leukemia; -30.6% (active) in the assay on RPMI-8226 leukemia; -32.1% (active) in the assay on OVCAR-8 ovarian. In addition, the growth is 28% in the assay with OVCAR-5 ovarian; 43.9% with OVCAR-4 ovarian; 13.5% in the assay with SK-OV-3 ovarian; 6.92% (active) in the assay on IGROV1 ovarian; -26.9% (active) in the assay with OVCAR-3 ovarian; -30.5% (active) in the assay on NCI/ADR-RES ovarian.
